Results filed as inconclusive are left out. The source made the active and inactive calls. Calls come from the whole dose curve; as a rule, active = well fitted curve in the direction sought with a large enough effect; inconclusive = small, poorly fitted or top-dose-only effect, or another doubt; inactive = no such curve, though single readings can be large; an effect the other way counts as inactive or inconclusive.
Key:
[1] = Quantitative High-Throughput drug screen in 47 multiple myeloma cell lines against the NCATS MIPE library collection: Delta47_JCRB cell viability assay (AID 1918925; note: nearly all actives have a fitted effect of over 45% in size); details: Delta47 myeloma viability, CellTiter-Glo ATP, 48 h; series mostly up to 45.8 µM
Procedure, shortened: (§1)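 Myeloma cell lines, 500 cells per well, exposed to MIPE 4.0 library compounds for 48 h at 37C, 5% CO2. Viability from ATP by CellTiter-Glo luminescence; normalised to DMSO (100%) and media-only (0%) wells.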

[2] = Quantitative High-Throughput drug screen in 47 multiple myeloma cell lines against the NCATS MIPE library collection: AMO1_DSMZ cell viability assay (AID 1918927; note: nearly all actives have a fitted effect of over 30% in size); details: AMO1 myeloma cells viability, CellTiter-Glo ATP luminescence, 48 h; series mostly up to 45.8 µM
Procedure, shortened: as §1

[3] = Quantitative High-Throughput drug screen in 47 multiple myeloma cell lines against the NCATS MIPE library collection: ARD_JJKsccE7 cell viability assay (AID 1918929); details: ARD myeloma cell line viability, CellTiter-Glo, 48 h; series mostly up to 45.8 µM
Procedure, shortened: as §1

[4] = Quantitative High-Throughput drug screen in 47 multiple myeloma cell lines against the NCATS MIPE library collection: Karpas620_DSMZ cell viability assay (AID 1918959); details: Karpas620 myeloma viability, CellTiter-Glo ATP luminescence, 48 h; series mostly up to 45.8 µM; note: nearly all actives have a fitted effect of over 30% in size
Procedure, shortened: as §1

[5] = Quantitative High-Throughput drug screen in 47 multiple myeloma cell lines against the NCATS MIPE library collection: KMM1_JCRB cell viability assay (AID 1918960); details: KMM1 myeloma viability, CellTiter-Glo ATP luminescence, 48 h; series mostly up to 45.8 µM; note: nearly all actives have a fitted effect of over 30% in size
Procedure, shortened: (§2)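 Myeloma cells, 500 per well, were exposed to MIPE 4.0 drugs by pin transfer for 48 h at 37 °C, 5% CO2. Viability was read as ATP luminescence with CellTiter-Glo, normalised to DMSO-only (100%) and medium-only (0%) wells.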

[6] = Quantitative High-Throughput drug screen in 47 multiple myeloma cell lines against the NCATS MIPE library collection: Karpas417_ECACC cell viability assay (AID 1918961); details: Karpas417 myeloma viability, CellTiter-Glo ATP luminescence, 48 h; viability (% of DMSO): at 45.8 µM (top of the series)
Procedure, shortened: as §1

[7] = Quantitative High-Throughput drug screen in 47 multiple myeloma cell lines against the NCATS MIPE library collection: JIM3_ECACC cell viability assay (AID 1918963; note: nearly all actives have a fitted effect of over 35% in size); details: JIM3 myeloma viability, CellTiter-Glo ATP, 48 h; series mostly up to 45.8 µM
Procedure, shortened: as §1

[8] = Quantitative High-Throughput drug screen in 47 multiple myeloma cell lines against the NCATS MIPE library collection: INA6_PLB cell viability assay (AID 1918965; note: nearly all actives have a fitted effect of over 55% in size); details: INA6 myeloma viability, CellTiter-Glo ATP luminescence, 48 h; series mostly up to 45.8 µM
Procedure, shortened: as §1

[9] = Quantitative High-Throughput drug screen in 47 multiple myeloma cell lines against the NCATS MIPE library collection: Karpas25_ECACC cell viability assay (AID 1918968; note: nearly all actives have a fitted effect of over 35% in size); details: Karpas25 myeloma viability, CellTiter-Glo ATP, 48 h; series mostly up to 45.8 µM
Procedure, shortened: as §1

[10] = Quantitative High-Throughput drug screen in 47 multiple myeloma cell lines against the NCATS MIPE library collection: KMS27_JCRB cell viability assay (AID 1918970); details: KMS27 myeloma cells, CellTiter-Glo ATP viability, 48 h; series mostly up to 45.8 µM; note: nearly all actives have a fitted effect of over 30% in size
Procedure, shortened: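 Each line is seeded at 500 cells per well and treated with library compounds for 48 hours under 37 °C, 5% CO2. CellTiter-Glo is then added for 5 min at room temperature before median relative luminescence is recorded.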

[11] = Quantitative High-Throughput drug screen in 47 multiple myeloma cell lines against the NCATS MIPE library collection: KMS12BM_JCRB cell viability assay (AID 1918971); details: KMS12BM myeloma viability, CellTiter-Glo ATP, 48 h; series mostly up to 45.8 µM; note: nearly all actives have a fitted effect of over 35% in size
Procedure, shortened: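 Relative luminescence from CellTiter-Glo served as the viability signal, referenced to DMSO-treated (100%) and cell-free medium (0%) controls. Treatment lasted 48 hours at 37C with 500 cells per well.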

[12] = Quantitative High-Throughput drug screen in 47 multiple myeloma cell lines against the NCATS MIPE library collection: KMS12PE_JCRB cell viability assay (AID 1918972); details: KMS12PE myeloma viability, CellTiter-Glo ATP, 48 h; series mostly up to 45.8 µM; note: nearly all actives have a fitted effect of over 30% in size
Procedure, shortened: as §1

[13] = Quantitative High-Throughput drug screen in 47 multiple myeloma cell lines against the NCATS MIPE library collection: EJM_DSMZ cell viability assay (AID 1918926; note: nearly all actives have a fitted effect of over 30% in size); details: EJM myeloma cell viability, CellTiter-Glo ATP, 48 h; series mostly up to 45.8 µM
Procedure, shortened: as §1

[14] = Quantitative High-Throughput drug screen in 47 multiple myeloma cell lines against the NCATS MIPE library collection: ARP1_JJKsccF8 cell viability assay (AID 1918928; note: nearly all actives have a fitted effect of over 40% in size); details: ARP1 myeloma cells viability, CellTiter-Glo ATP, 48 h; series mostly up to 45.8 µM
Procedure, shortened: as §2

[15] = Quantitative High-Throughput drug screen in 47 multiple myeloma cell lines against the NCATS MIPE library collection: JIM1_ECACC cell viability assay (AID 1918964); details: JIM1 myeloma viability, CellTiter-Glo ATP luminescence, 48 h; series mostly up to 45.8 µM
Procedure, shortened: as §1

[16] = Quantitative High-Throughput drug screen in 47 multiple myeloma cell lines against the NCATS MIPE library collection: KMS20_JCRB cell viability assay (AID 1918973); details: CellTiter-Glo ATP, 48 h; series mostly up to 45.8 µM; note: nearly all actives have a fitted effect of over 45% in size
Procedure, shortened: as §1

[17] = Quantitative High-Throughput drug screen in 47 multiple myeloma cell lines against the NCATS MIPE library collection: KHM11_PLB cell viability assay (AID 1918962); details: KHM11 myeloma cell viability, CellTiter-Glo ATP luminescence, 48 h; series mostly up to 45.8 µM; note: nearly all actives have a fitted effect of over 35% in size
Procedure, shortened: as §1

[18] = Quantitative High-Throughput drug screen in 47 multiple myeloma cell lines against the NCATS MIPE library collection: H1112_PLB cell viability assay (AID 1918967; note: nearly all actives have a fitted effect of over 30% in size); details: H1112 myeloma cells viability, ATP luminescence, 48 h; series mostly up to 45.8 µM
Procedure, shortened: as §1

[19] = Quantitative High-Throughput drug screen in 47 multiple myeloma cell lines against the NCATS MIPE library collection: JJN3_DSMZ cell viability assay (AID 1918966; note: nearly all actives have a fitted effect of over 50% in size); details: JJN3 myeloma cells viability, CellTiter-Glo ATP, 48 h; series mostly up to 45.8 µM
Procedure, shortened: as §1

Measured: Potency
Potency is the fitted concentration of half-maximal effect.

CCC(=C(c1ccccc1)c1ccc(OCCN(C)C)cc1)c1ccccc1
active: [1] 23.5 µM | [2] 18.7 µM | [3] 20.9 µM | [4] 23.5 µM | [5] 18.7 µM | [6] 14.8 µM | [7] 23.5 µM | [8] 16.6 µM | [9] 18.7 µM | [10] 20.9 µM | [11] 26.4 µM | [12] 13.2 µM

CN1c2cc(O)c(N=NC(N)=O)cc2CC1S(=O)(=O)O (configuration not stated)
active: [3] 0.0012 µM
not listed: [1] | [2] | [4] | [6] | [17] | [18] | [19]
inactive: all other assays above

COc1cc(OC2CCN(C)CC2)ccc1Nc1ncc2c(n1)n(C1CCCC1)c(=O)n2C
active: [1] 5.9 µM | [2] 11.8 µM | [14] 16.6 µM | [3] 9.35 µM | [4] 23.5 µM | [17] 6.62 µM | [7] 11.8 µM | [15] 11.8 µM | [8] 3.72 µM | [18] 14.8 µM | [9] 6.62 µM | [10] 20.9 µM | [11] 9.35 µM | [12] 7.43 µM | [16] 7.43 µM

CCNC(=O)Nc1ccc2ncc(Nc3ccc(C)cc3)nc2n1
active: [1] 3.32 µM | [2] 2.35 µM | [3] 3.72 µM | [4] 1.87 µM | [5] 2.64 µM | [6] 0.059 µM | [17] 3.72 µM | [7] 4.69 µM | [18] 5.9 µM | [9] 5.9 µM | [10] 0.526 µM | [12] 2.35 µM

CCN1CCN(Cc2ccc(-c3cc4c(N[C@H](C)c5ccccc5)ncnc4[nH]3)cc2)CC1
active: [3] 0.0469 µM | [4] 0.0332 µM | [5] 0.0743 µM | [6] 8.33 µM | [17] 5.9 µM | [7] 0.469 µM | [8] 0.418 µM | [10] 0.0166 µM | [12] 0.0469 µM

Nc1ccc(S(=O)(=O)Nc2ncccn2)cc1
inactive: [13] | [2] | [3] | [4] | [7] | [8] | [9] | [10] | [11] | [12]

C[C@]1(CO)CN(c2cc(C(=O)Nc3ccc4c(c3)-c3c(c(C(N)=O)nn3-c3ccc(F)cc3)CC4)c(Cl)cn2)C[C@@]1(C)CO
active: [1] 9.35 µM | [4] 1.66 µM | [5] 0.209 µM | [6] 2.64 µM | [17] 4.18 µM | [15] 11.8 µM | [8] 2.64 µM | [18] 11.8 µM | [9] 14.8 µM | [10] 0.0053 µM | [11] 16.6 µM | [16] 5.26 µM

CN(C)CC(C)(C)CNc1nn2c(-c3ccccc3)nnc2cc1C1CCC1
inactive: [3]
active: [1] 13.2 µM | [4] 14.8 µM | [15] 2.09 µM | [8] 2.96 µM | [9] 16.6 µM | [10] 1.18 µM

Clc1ccc2ncc(-c3cccc(NC4CNC4)n3)n2c1
active: [13] 18.7 µM | [2] 4.69 µM | [14] 23.5 µM | [5] 2.35 µM | [17] 8.33 µM | [7] 14.8 µM | [8] 5.9 µM | [19] 16.6 µM | [18] 11.8 µM | [9] 26.4 µM | [11] 23.5 µM | [12] 5.9 µM
inactive: [4] | [6] | [10]

C=CC(=O)Nc1cccc(Oc2nc(Nc3ccc(N4CCN(C)CC4)cc3OC)ncc2Cl)c1
active: [1] 0.0296 µM | [7] 0.118 µM | [8] 0.469 µM | [19] 20.9 µM | [10] 37.2 µM
inactive: [6]

N#Cc1c(O)c2c(-c3ccc(-c4ccccc4O)cc3)csc2[nH]c1=O
active: [11] 5.26 µM
not listed: [2] | [6] | [13] | [15] | [16] | [17] | [19]
inactive: all other assays above

Cc1ccc(CN2CCNCC2)cc1NC(=O)CNc1ccc(F)c(F)c1
active: [13] 3.32 µM | [9] 5.9 µM
not listed: [2] | [4] | [6] | [8] | [11] | [14] | [17]
inactive: all other assays above

COc1cc2c(Oc3ccc4[nH]c(C)cc4c3F)ncnc2cc1OCCCN1CCCC1
active: [1] 3.32 µM | [14] 23.5 µM | [4] 2.96 µM | [5] 2.35 µM | [17] 4.69 µM | [7] 9.35 µM | [8] 9.35 µM | [19] 20.9 µM | [18] 8.33 µM | [9] 5.9 µM | [11] 29.6 µM | [12] 2.64 µM | [16] 2.96 µM

Reference: PubChem BioAssay (NCATS)
